From PubChem BioAssay (NCATS) come the findings set out here.

Records with an inconclusive call do not appear. A number with no mark means an inactive call. Active and inactive are the calls of the source. Unless noted, the call rests on the fitted dose curve; in most records, active means well fitted curve in the direction sought with a large enough effect; inconclusive means small, poorly fitted or top-dose-only effect, or another doubt; inactive means no such curve, though single readings can be large; an effect the other way counts as inactive or inconclusive.

Experiment [1] deals with Voltage-gated inwardly rectifying potassium channel KCNH2 (Homo sapiens) (UniProt Q12809). Description: qHTS Assay for Small Molecule Inhibitors of the Human hERG Channel Activity (AID 588834).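 Further: lower thallium flux fluorescence means stronger hERG block; nearly all actives have a fitted effect of over 50% in size.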 Further: potency means the concentration at half of the fitted maximal effect. The method in brief: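 Thallium-flux (FluxOR) read-out on FDSS: fluorescence read 10 s before and 2 min after stimulation buffer. hERG-BacMam-transduced U2OS cells, compound exposure about 10 min. AC50 by standard Hill equation.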
Sequence of Voltage-gated inwardly rectifying potassium channel KCNH2 (Homo sapiens) (Q12809 whole entry, looked up): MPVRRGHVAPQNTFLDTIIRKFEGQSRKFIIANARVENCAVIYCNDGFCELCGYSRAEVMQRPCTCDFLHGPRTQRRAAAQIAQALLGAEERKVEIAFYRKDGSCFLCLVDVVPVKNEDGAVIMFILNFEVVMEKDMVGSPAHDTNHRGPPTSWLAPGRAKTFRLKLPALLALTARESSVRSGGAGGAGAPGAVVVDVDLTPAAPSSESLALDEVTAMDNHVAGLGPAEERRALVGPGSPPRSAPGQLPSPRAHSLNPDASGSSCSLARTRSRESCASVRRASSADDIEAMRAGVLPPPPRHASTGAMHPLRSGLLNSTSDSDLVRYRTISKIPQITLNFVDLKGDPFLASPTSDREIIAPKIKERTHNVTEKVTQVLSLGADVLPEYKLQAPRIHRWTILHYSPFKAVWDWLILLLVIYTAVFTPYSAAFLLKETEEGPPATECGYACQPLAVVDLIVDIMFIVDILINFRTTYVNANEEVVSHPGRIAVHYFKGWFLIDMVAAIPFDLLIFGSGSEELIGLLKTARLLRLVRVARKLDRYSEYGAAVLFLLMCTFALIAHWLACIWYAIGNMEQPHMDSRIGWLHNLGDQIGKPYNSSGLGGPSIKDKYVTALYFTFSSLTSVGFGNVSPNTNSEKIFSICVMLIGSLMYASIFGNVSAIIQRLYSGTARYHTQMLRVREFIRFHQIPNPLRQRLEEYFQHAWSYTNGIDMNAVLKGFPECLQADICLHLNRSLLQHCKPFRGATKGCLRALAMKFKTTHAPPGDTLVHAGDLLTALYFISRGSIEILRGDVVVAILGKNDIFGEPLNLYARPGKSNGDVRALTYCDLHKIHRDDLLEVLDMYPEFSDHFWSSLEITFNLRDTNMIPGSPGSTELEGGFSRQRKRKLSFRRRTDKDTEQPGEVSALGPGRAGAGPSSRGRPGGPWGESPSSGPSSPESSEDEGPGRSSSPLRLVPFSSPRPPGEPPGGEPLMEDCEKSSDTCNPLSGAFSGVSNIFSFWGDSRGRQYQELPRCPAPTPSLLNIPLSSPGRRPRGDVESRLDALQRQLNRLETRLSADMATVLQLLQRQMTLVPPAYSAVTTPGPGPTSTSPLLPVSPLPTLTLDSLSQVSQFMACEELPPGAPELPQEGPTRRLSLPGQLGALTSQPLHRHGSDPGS
Background: Quantitative high-throughput screening tests each substance at several concentrations.

Experiment [2] addresses Luciferin 4-monooxygenase (Photinus pyralis) (UniProt P08659). The experiment in a line: Biochemical firefly luciferase enzyme assay for NPC (AID 624030). Further: nearly all actives have a fitted effect of over 70% in size. Further: potency means the concentration at half of the fitted maximal effect. The method in brief: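 Counter-screen for direct inhibition of the luciferase enzyme by approved-drug library compounds, run at 10 nM enzyme in 50 mM Tris acetate (final). Luminescence was read within 5 min of enzyme-buffer addition and normalized to PTC124 versus DMSO (0%).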

Experiment [3] is described as follows: S16 Schwann cell viability assay (CellTiter-Glo assay) (AID 624031). Further: nearly all actives have a fitted effect of over 70% in size. Further: potency means the concentration at half of the fitted maximal effect. The method in brief:
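Rat S16 Schwann cells without reporter constructs received compound or DMSO for 24 h at 37 °C under 5% CO2. Cellular ATP was then quantified by CellTiter-Glo luminescence, with vehicle wells defined as 0% activity and cell-free wells as reference.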
(Cellular ATP, detected with luciferase, serves as a proxy for viable cell number.)

Experiment [4] is described as follows: S16 Schwann cell PMP22 intronic element firefly luciferase assay (AID 624032). Further: nearly all actives have a fitted effect of over 30% in size. Further: potency means the concentration at half of the fitted maximal effect. The method in brief:
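Rat S16 Schwann cells stably carrying a PMP22 intronic element-driven Fluc reporter were seeded overnight, then exposed to compounds for 24 h at 37 °C. Luminescence was normalized to PTC124 (positive control) and DMSO (0% activity).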

The nature of experiment [5]: S16 Schwann cell PMP22 intronic element beta-lactamase assay (AID 624044; calls by dose curve;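 further: 0% = DMSO and -100% = potassium clavulanate positive control; nearly all actives have a fitted effect of over 15% in size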). To be noted: S16 rat Schwann cells, PMP22 element beta-lactamase FRET, 24 h; ratio activity, negative = inhibition: at 38.3 µM (top of the series) unless noted. Summed up: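 Beta-lactamase reporter under a PMP22 intronic regulatory element in stable S16 rat Schwann cells; 24 h compound exposure. 460 nm blue signal normalized between DMSO (0%) and potassium clavulanate, with 535 nm FRET tracking viability; curves classed by r2 and response.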

Sequence of Luciferin 4-monooxygenase (Photinus pyralis) (P08659 whole entry, looked up): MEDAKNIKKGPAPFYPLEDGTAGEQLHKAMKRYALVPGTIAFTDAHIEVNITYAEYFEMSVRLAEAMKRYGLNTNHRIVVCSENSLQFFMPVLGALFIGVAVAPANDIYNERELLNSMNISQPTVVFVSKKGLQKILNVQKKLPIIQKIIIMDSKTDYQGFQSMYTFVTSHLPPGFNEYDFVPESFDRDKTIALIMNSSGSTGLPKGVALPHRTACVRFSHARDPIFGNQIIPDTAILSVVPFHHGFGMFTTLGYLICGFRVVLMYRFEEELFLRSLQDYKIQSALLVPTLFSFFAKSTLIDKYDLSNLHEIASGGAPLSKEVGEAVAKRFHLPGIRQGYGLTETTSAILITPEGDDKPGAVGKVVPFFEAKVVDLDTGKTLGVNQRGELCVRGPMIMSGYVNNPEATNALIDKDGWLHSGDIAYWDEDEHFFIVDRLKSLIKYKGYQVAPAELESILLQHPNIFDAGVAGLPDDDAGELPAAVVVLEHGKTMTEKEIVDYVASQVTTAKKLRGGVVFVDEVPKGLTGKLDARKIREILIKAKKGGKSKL

Regarding `CC(C)c1ncc([N+](=O)[O-])n1C`, the Potency result in experiment [1], in experiment [2], in experiment [3] and in experiment [4] was “inactive” in each case.

Regarding `O=C(CCCN1CCC(C(=O)c2ccc(F)cc2)CC1)c1ccc(F)cc1`, the Potency in experiment [1] is 0.0891 µM (active). The Potency result in experiment [2], in experiment [3] and in experiment [4] was “inactive” each time.

Take `Cc1cccc(C)c1NC(=O)C1CCCCN1C` (configuration not stated): the Potency entry in experiment [1], in experiment [2], in experiment [3] and in experiment [4] was “inactive” throughout.

As to `COc1ccc(/C=C/C(=O)O)cc1`, the Potency result in experiment [1], in experiment [2], in experiment [3] and in experiment [4] was “inactive” in each case.

For the compound `CNC(=O)[C@H](Cc1c[nH]c2ccccc12)NC(=O)[C@@H](CC(=O)NO)CC(C)C`, the Potency entry in experiment [1], in experiment [2], in experiment [3] and in experiment [4] was “inactive” throughout.

`CC1(C)S[C@@H]2[C@H](NC(=O)C3(N)CCCCC3)C(=O)N2[C@H]1C(=O)O`: the Potency result in experiment [1], in experiment [2], in experiment [3] and in experiment [4] was “inactive” throughout.

Take `O=C(Nc1ccc(O)cc1)c1ccccc1O`: the Potency entry in experiment [1], in experiment [3] and in experiment [4] was “inactive” throughout. The Potency in experiment [2] was 14.4 µM (active).

Regarding `FCOC(C(F)(F)F)C(F)(F)F`, the Potency entry in experiment [1], in experiment [2], in experiment [3] and in experiment [4] was “inactive” throughout.

For `S=C=Nc1ccc(N=C=S)cc1`, the Potency result in experiment [1], in experiment [2], in experiment [3] and in experiment [4] was “inactive” each time.

As for `NCC[C@H](O)C(=O)N[C@@H]1C[C@H](N)[C@@H](O[C@H]2O[C@H](CN)CC[C@H]2N)[C@H](O)[C@H]1O[C@H]1O[C@H](CO)[C@@H](O)[C@H](N)[C@H]1O`, the Potency result in experiment [1], in experiment [2], in experiment [3] and in experiment [4] was “inactive” throughout.

For the compound `CSCCC(N)C(=O)O` (configuration not stated), the Potency entry in experiment [1], in experiment [2], in experiment [3] and in experiment [4] was “inactive” in each case.

As for `CC(C)(C)CC(C)(C)c1cc(Cc2cc(C(C)(C)CC(C)(C)C)cc(-n3nc4ccccc4n3)c2O)c(O)c(-n2nc3ccccc3n2)c1`, the Potency entry in experiment [1], in experiment [2], in experiment [3] and in experiment [4] was “inactive” each time.

Take `FC(F)(F)COCC(F)(F)F`: the Potency result in experiment [1], in experiment [2], in experiment [3] and in experiment [4] was “inactive” in each case.

As for `Cc1nc(NS(=O)(=O)c2ccc(N)cc2)nc(C)c1Br`, the Potency entry in experiment [1], in experiment [2], in experiment [3] and in experiment [4] was “inactive” in each case.

Regarding `CN1C(=O)OC(C)(C)C1=O`, the Potency entry in experiment [1], in experiment [2], in experiment [3] and in experiment [4] was “inactive” in each case.

Consider `CCN(CC)CCOC(=O)c1cccnc1`, for which the Potency result in experiment [1], in experiment [2], in experiment [3] and in experiment [4] was “inactive” each time.

Take `CN=C1C=CC(=C(c2ccc(N(C)C)cc2)c2ccc(N(C)C)cc2)C=C1`: the Potency in experiment [1] was 4.47 µM (active); in experiment [2] it was 14.4 µM (active); in experiment [3], 10.2 µM (active); in experiment [4] it was 14.4 µM (active).

As for `CCCCC(CC)CCC(CC(C)C)OS(=O)(=O)O` (configuration not stated), the Potency result in experiment [1], in experiment [2], in experiment [3] and in experiment [4] was “inactive” in each case.

`CCC(O)c1ccccc1` (configuration not stated): the Potency result in experiment [1], in experiment [2], in experiment [3] and in experiment [4] was “inactive” throughout.

For `CS(=O)(=O)OCC(O)C(O)COS(C)(=O)=O` (configuration not stated), the Potency entry in experiment [1], in experiment [2], in experiment [3] and in experiment [4] was “inactive” each time.

In the case of `CN(Cc1ccccc1)Cc1ccccc1`, the Potency entry in experiment [1], in experiment [2], in experiment [3] and in experiment [4] was “inactive” throughout.

As to `CC/C=C\C/C=C\C/C=C\C/C=C\C/C=C\CCCC(=O)O`, the Potency result in experiment [1], in experiment [2], in experiment [3] and in experiment [4] was “inactive” in each case.

As to `CNC(=O)OCc1cccc(COC(=O)NC)n1`, the Potency result in experiment [1], in experiment [2], in experiment [3] and in experiment [4] was “inactive” throughout.

As for `CCOc1ccc(S(=O)(=O)O)c2cccnc12`, the Potency entry in experiment [1], in experiment [2], in experiment [3] and in experiment [4] was “inactive” throughout.

As for `O=C(O)c1ccc(OCCn2ccnc2)cc1`, the Potency entry in experiment [1], in experiment [2], in experiment [3] and in experiment [4] was “inactive” each time.

For `c1ccc(-n2cnnn2)cc1`, the Potency entry in experiment [1], in experiment [2], in experiment [3] and in experiment [4] was “inactive” in each case.

Take `O=S(=O)(O)CCCS(=O)(=O)O`: the Potency result in experiment [1], in experiment [2], in experiment [3] and in experiment [4] was “inactive” in each case.

Turning to `CC(O)CN(C)C` (configuration not stated), the Potency entry in experiment [1], in experiment [2], in experiment [3] and in experiment [4] was “inactive” throughout. Moreover, the ratio activity, negative = inhibition in experiment [5] was 6.7%.

Regarding `COC(=O)CC[C@H](N)C(=O)O`, the Potency result in experiment [1], in experiment [2], in experiment [3] and in experiment [4] was “inactive” in each case. For the same compound, the ratio activity, negative = inhibition in experiment [5] is -5.51%.

Regarding `CNC(=O)c1c(I)c(C(=O)NCC(=O)Nc2c(I)c(C(=O)O)c(I)c(C(=O)NCCO)c2I)c(I)c(N(C)C(C)=O)c1I`, the Potency result in experiment [1], in experiment [2], in experiment [3] and in experiment [4] was “inactive” in each case. Besides, the ratio activity, negative = inhibition in experiment [5] is 5.89%.

As for `FC(F)(F)C(F)(F)C(F)(F)C(F)(F)C(F)(F)C(F)(F)F`, the Potency entry in experiment [1], in experiment [2], in experiment [3] and in experiment [4] was “inactive” throughout. Besides, the ratio activity, negative = inhibition in experiment [5] was 0.234%.

On to `COc1cc2c(cc1OC)[C@@H](Cc1cc(OC)c(OC)c(OC)c1)[N+](C)(CCCOC(=O)CC/C=C/CCC(=O)OCCC[N+]1(C)CCc3cc(OC)c(OC)cc3[C@H]1Cc1cc(OC)c(OC)c(OC)c1)CC2` (some centres not stated), for which the Potency result in experiment [1], in experiment [2], in experiment [3] and in experiment [4] was “inactive” throughout. In addition, the ratio activity, negative = inhibition in experiment [5] was -5.32%.

In the case of `C[N+]1(C)[C@@H]2CC(OC(=O)C(O)(c3cccs3)c3cccs3)C[C@H]1[C@@H]1O[C@@H]12` (some centres not stated), the Potency entry in experiment [1], in experiment [2], in experiment [3] and in experiment [4] was “inactive” each time. In experiment [5], the ratio activity, negative = inhibition was -1.55%.

`CCN(CC)CCOc1ccccc1OC`: the Potency result in experiment [1], in experiment [2], in experiment [3] and in experiment [4] was “inactive” in each case. In addition, the ratio activity, negative = inhibition in experiment [5] was -7.82%.

With `O=C1CCC(c2ccccc2)(C2CCN(Cc3ccccc3)CC2)C(=O)N1` (configuration not stated), the Potency in experiment [1] was 14.1 µM (active). In addition, the Potency result in experiment [2], in experiment [3] and in experiment [4] was “inactive” throughout. Further, the ratio activity, negative = inhibition in experiment [5] is 1.84%.

In the case of `CN1CCC(OC(=O)C(Oc2ccc(Cl)cc2)Oc2ccc(Cl)cc2)CC1`, the Potency in experiment [1] was 1 µM (active). In addition, the Potency result in experiment [2], in experiment [3] and in experiment [4] was “inactive” throughout.

For `CCCCCCCCCCCCCCCCCCCCCC(=O)Nc1ccn([C@@H]2O[C@H](CO)[C@@H](O)[C@@H]2O)c(=O)n1`, the Potency result in experiment [1], in experiment [2], in experiment [3] and in experiment [4] was “inactive” throughout. For the same compound, the ratio activity, negative = inhibition in experiment [5] was -0.57%.
